# Compound activity: PubChem BioAssay, several laboratories
# Autofluor counter = counter-screen for toxin protease inhibitors: compound fluorescence; compound autofluorescence counterscreen, microsphere flow cytometry; stronger effect = higher value; fluorescence intensity (concentration not given with the values); 3.1% of 360,000 active; AID 624483; in the data active = fluorescence intensity above about 16000; inconclusive = no clear call, values can overlap the other calls
# MazEF act = activators of E. coli MazEF toxin-antitoxin RNase; P0AE70; FAM/BHQ RNA-DNA oligo cleavage fluorescence, 5 h; activation, % at 20 µM; 0.32% of 350,000 active; AID 504720; in the data active = activation above about 50%
# BoNT-A LC inh2 = BoNT A light chain protease inhibition; multiplex microsphere protease substrate cleavage, flow cytometry; inhibition, % at 10 µM; 0.17% of 360,000 active; AID 588499; note: plate controls were buffer without enzyme for full effect and enzyme alone for no effect
# Anthrax LF prot = inhibitors of Bacillus anthracis lethal factor protease; multiplex microsphere protease cleavage assay, LF; inhibition, % at 10 µM; 0.12% of 360,000 active; AID 588501; note: plate controls were buffer without enzyme for full effect and enzyme alone for no effect
# Target sequence (P15917 whole entry, looked up): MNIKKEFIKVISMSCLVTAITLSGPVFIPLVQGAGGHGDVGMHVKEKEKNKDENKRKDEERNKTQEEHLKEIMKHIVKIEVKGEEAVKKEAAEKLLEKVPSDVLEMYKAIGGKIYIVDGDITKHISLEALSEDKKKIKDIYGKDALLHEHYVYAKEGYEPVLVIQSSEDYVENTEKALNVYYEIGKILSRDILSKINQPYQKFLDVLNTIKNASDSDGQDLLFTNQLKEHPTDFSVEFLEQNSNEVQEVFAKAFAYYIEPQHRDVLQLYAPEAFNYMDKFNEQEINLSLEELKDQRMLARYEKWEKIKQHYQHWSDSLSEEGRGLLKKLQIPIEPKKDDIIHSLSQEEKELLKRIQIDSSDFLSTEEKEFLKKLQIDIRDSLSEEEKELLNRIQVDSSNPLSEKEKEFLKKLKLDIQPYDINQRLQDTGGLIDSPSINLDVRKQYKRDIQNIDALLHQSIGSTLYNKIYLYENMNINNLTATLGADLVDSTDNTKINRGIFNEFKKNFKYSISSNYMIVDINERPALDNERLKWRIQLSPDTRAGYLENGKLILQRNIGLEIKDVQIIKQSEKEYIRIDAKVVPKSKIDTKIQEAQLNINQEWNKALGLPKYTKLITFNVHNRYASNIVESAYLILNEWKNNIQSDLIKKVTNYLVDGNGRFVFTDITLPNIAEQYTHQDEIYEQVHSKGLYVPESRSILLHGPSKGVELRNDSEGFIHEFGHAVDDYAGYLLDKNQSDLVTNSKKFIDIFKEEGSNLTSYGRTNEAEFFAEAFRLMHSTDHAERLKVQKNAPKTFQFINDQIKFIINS
# BoNT-F LC inh = BoNT F light chain protease inhibition; Multiplex microsphere protease cleavage assay, flow cytometry; 0.22% of 360,000 active; inhibition, % at 10 µM; in the data active = inhibition above about 35%, passing the limit was not always enough; inconclusive = no clear call, values can overlap the other calls; note: plate controls were buffer without enzyme for full effect and enzyme alone for no effect
# Numbers without * were called inactive; ? = inconclusive; . = not tested or not shown. The list is not random: actives were taken first. Their share in the collection is about 3.7%. Cut-off read from the data, not from the text of the source, unless noted: active = inhibition above about 30%; inconclusive = no clear call, values can overlap the other calls; inactive = below that.
SMILES,Autofluor counter,MazEF act,BoNT-A LC inh2,Anthrax LF prot,BoNT-F LC inh
Cc1ccc(CN(c2ccc(C(=O)Nc3ccc4c(c3)OCO4)cc2)S(C)(=O)=O)cc1,15731,23.3,1.8,-1.1,-1.6
Cc1cccc(N2C(=O)CC(N3CCN(C(=O)c4ccccc4)CC3)C2=O)c1 (stereo not given),23162*,6.3,-0.2,-1.1,-0.4
CCC(C)(C(=O)NC1CCCCC1)N(Cc1ccco1)C(=O)c1cnccn1 (stereo not given),16804*,7.2,-0.3,-5.0,-2.3
COc1ccc(C2=Nn3c(nnc3-c3ccccn3)SC2)cc1,24133*,6.0,?,-1.8,-2.3
CCOc1ccc(Oc2cc(C)nc(SC)n2)nn1,3616,-5.7,-0.6,1.8,-11.1
COc1ccccc1CNC(=O)CN1C(=O)NC2(CCCCCCC2)C1=O,3555,6.2,-0.3,-6.4,-1.5
CCOC(=O)C1=C(O)c2ccccc2C(=O)/C1=C\c1ccc(CC)cc1,21598*,25.4,6.3,-2.6,3.3
CCOC(=O)c1c(NC(=O)CSc2nnc(Cc3ccccc3)o2)sc(C(C)=O)c1C,18103*,0.1,?,-3.0,-11.1
CC(OC(=O)c1cccnc1SCc1cc(=O)n2ccccc2n1)c1ccccn1 (stereo not given),16644*,-0.8,-3.0,-3.5,-5.0
CCOc1ccc(OCCC(=O)N(CC)CC(=O)Nc2ccccc2OC)cc1,?,1.9,-1.6,-2.5,?
CC1CCCCC1NC(=O)COC(=O)c1ccc2c(=O)n3c(nc2c1)CCC3 (stereo not given),3973,1.1,-0.2,-0.1,-4.2
COc1ccc(N2CCN(CCCNC(=O)C3(S(=O)(=O)c4ccc(Cl)cc4)CC3)CC2)cc1,26083*,5.7,?,-7.2,-15.7
CCOC(=O)CSc1nc2cc(C(=O)NCC3CCCO3)ccc2c(=O)n1Cc1ccco1 (stereo not given),22243*,-6.0,1.1,-3.8,1.7
COC(=O)c1cc(C(=O)OC)n(Cc2ccc(Br)cc2)n1,21618*,-5.2,?,-2.3,-4.9
O=C(c1ccc(Cn2cc([N+](=O)[O-])cn2)o1)N1N=C(C(F)F)CC1(O)C(F)F (stereo not given),22404*,-0.9,3.5,-0.4,4.3
Cc1ccc(C(=O)Oc2ccc(C(=O)COC(=O)c3cnccn3)cc2)cc1,16162*,0.1,0.4,-0.2,1.7
CS(=O)(=O)c1ccc(C(=O)OCC(=O)N2CCCc3ccccc32)cc1,5226,-0.2,-0.6,-2.1,-1.6
CCCSc1cc(=O)n(-c2ccccc2)nc1C(=O)O,1895,6.0,-0.1,-1.4,-1.2
COc1ccc(CNc2nc3nc(C)cc(C)n3n2)cc1,23427*,-0.9,-2.7,0.0,-4.5
Cc1ccc(OCCN2C(=O)c3ccccc3C2=O)c(C)c1,8848,2.2,-0.6,-2.4,-9.0
COc1ccc(Cn2nnnc2C(c2cc3cccc(C)c3[nH]c2=O)N2CCN(C)CC2)cc1 (stereo not given),3345,6.4,-0.6,-8.0,-5.7
CCn1c(SCc2nc(-c3ccccc3)no2)nnc1-c1cccs1,4159,4.3,0.1,2.3,3.3
CCn1c2ccccc2c2nnc(SCC(=O)Nc3ncccn3)nc21,21373*,-3.5,?,-1.1,3.0
O=C(O)CSc1nnc(C2CC2)n1-c1ccccc1,3816,6.9,1.2,1.0,11.1
CC(C)(C)S(=O)(=O)c1cnc(N2CCCCC2)nc1N,5940,3.9,0.2,4.3,-3.0
SMILES,Autofluor counter,MazEF act,BoNT-A LC inh2,Anthrax LF prot,BoNT-F LC inh
COc1ccc(C2(CNC(=O)c3ccc(OC)c([N+](=O)[O-])c3)CCOCC2)cc1OC,21598*,-8.1,?,0.1,4.0
N#Cc1c(N)nc(SCC(=O)NC2CCCCC2)c(C#N)c1-c1ccc(Cl)cc1,16126*,-25.4,1.5,2.8,3.2
CC(=O)n1ccnc1,5532,-3.4,-0.5,-5.5,-5.0
O=C(CN1CCN(c2ccccc2)CC1)Nc1c(C(=O)C2CC2)oc2ccccc12,20951*,-16.0,?,-3.7,0.8
CCCCN1C(=O)C(C2c3ccccc3C(=O)N2Cc2ccccc2)C(=O)NC1=S (stereo not given),21741*,5.2,1.2,-1.2,3.7
CCc1ccc(CNCCc2ccccc2F)cc1,2112,-5.0,0.1,-1.5,-8.3
O=C(Nc1ccc2c(c1)OCO2)N1CCN(c2ccccc2)CC1,2161,-13.6,-0.8,-0.4,-5.1
CC(Sc1nc(-c2ccccc2)cc(=O)[nH]1)C(=O)O (stereo not given),24389*,-1.0,-5.2,-4.4,-7.7
CCC(C)N(CC(=O)Nc1cccc(C)c1C)C(=O)CCl (stereo not given),3121,-20.3,0.2,-1.2,-1.6
O=C1c2ccccc2C(=O)N1CCc1nc(-c2ccccn2)no1,21427*,-0.3,4.6,-4.0,5.3
CC1(C)Cc2cccc(OCC(=O)Nc3ccccc3C(F)(F)F)c2O1,?,-1.2,-4.6,-2.5,8.9
CS(=O)(=O)NCCSCc1c(F)cccc1Cl,2553,0.7,-0.2,0.6,-1.9
